Sfp inh – qHTS Assay for Inhibitors of Bacillus subtilis Sfp phosphopantetheinyl transferase (PPTase); 4'-phosphopantetheinyl transferase ffp (Bacillus subtilis), Q9F4F7; Biochemical Sfp PPTase activity, qHTS; Potency, µM, without a hit: largest response in the series, negative = inhibition, most hits filed as inhibitors; 310,000 compounds, 3.5% hits; AID 1490, 2009;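 further: the enzyme is Sfp with the accession as filed and its product quenches rhodamine fluorescence; 0% = enzyme reaction without inhibitor and -100% = no enzyme wells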
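Reaction rates are the 30-min fluorescence difference (ex 525, em 598 nm) in wells containing 15 nM Sfp, 5 uM rhodamine-CoA and 12.5 uM BHQ-2-YbbR at pH 7.6 with 10 mM MgCl2.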
G9a inh – qHTS Assay for Inhibitors of Histone Lysine Methyltransferase G9a; 350,000 compounds, 8.8% hits; Histone-lysine N-methyltransferase EHMT2 (Homo sapiens), Q96KQ7; AID 504332, 2011; G9a H3K9 monomethylation, AlphaScreen, 2 h; Potency, µM (doses to about 102 µM), for the others: at the top dose activity, negative = inhibition, hits mostly inhibitors; further: on the % scale 0 is the no-effect control and ±100 the full control effect; nearly all actives have a fitted effect of over 75% in size
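AlphaScreen read-out: biotin-H3K9 peptide (500 nM) methylation by 20 nM enzyme with 20 uM SAM, 2 h at room temperature after 15 min compound preincubation; anti-monomethyl H3K9 antibody plus donor/acceptor beads, 10 min dark.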
JMJD2A Tudor – qHTS Assay for Inhibitors of JMJD2A-Tudor Domain. Potency, µM (highest dose often 114 µM), for inactives: at the top dose activity change, negative = inhibition, hits mostly inhibitors. Lysine-specific demethylase 4A (Homo sapiens), O75164. 390,000 compounds, 4.4% hits. AlphaScreen JMJD2A-Tudor / H3K4me3 peptide binding; further: on the % scale 0 is the no-effect control and ±100 the full control effect; nearly all actives have a fitted effect of over 50% in size
BAZ2B block – qHTS Assay for Inhibitors of BAZ2B. AlphaScreen BAZ2B-H3K14Ac peptide displacement. Potency, µM (highest dose often 114 µM), for inactives: top-dose activity change, negative = inhibition, hits mostly inhibitors. Bromodomain adjacent to zinc finger domain protein 2B (Homo sapiens), Q9UIF8. 360,000 compounds, 4.4% hits; further: on the % scale 0 is the no-effect control and ±100 the full control effect; nearly all actives have a fitted effect of over 60% in size
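AlphaScreen displacement: compounds (up to 110uM) incubated 30 min at room temperature with a preformed 50 nM BAZ2B/50 nM biotinylated H3K14Ac peptide complex in PBS pH 7.4 with Tween-20. Donor and acceptor beads at 10 ug/mL final added, 20 min light-protected before reading.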
TDP1 inh – qHTS Assay for Inhibitors of Tyrosyl-DNA Phosphodiesterase (TDP1); recombinant TDP1, AlphaScreen DNA substrate cleavage; Potency, µM (titrated, usually from 130 µM), without a hit: at the highest dose activity change, negative = inhibition, hits mostly inhibitors; 350,000 compounds, 0.28% hits; further: on the % scale 0 is the no-effect control and ±100 the full control effect; nearly all actives have a fitted effect of over 40% in size
Target sequence (Q9NUW8 whole entry, looked up): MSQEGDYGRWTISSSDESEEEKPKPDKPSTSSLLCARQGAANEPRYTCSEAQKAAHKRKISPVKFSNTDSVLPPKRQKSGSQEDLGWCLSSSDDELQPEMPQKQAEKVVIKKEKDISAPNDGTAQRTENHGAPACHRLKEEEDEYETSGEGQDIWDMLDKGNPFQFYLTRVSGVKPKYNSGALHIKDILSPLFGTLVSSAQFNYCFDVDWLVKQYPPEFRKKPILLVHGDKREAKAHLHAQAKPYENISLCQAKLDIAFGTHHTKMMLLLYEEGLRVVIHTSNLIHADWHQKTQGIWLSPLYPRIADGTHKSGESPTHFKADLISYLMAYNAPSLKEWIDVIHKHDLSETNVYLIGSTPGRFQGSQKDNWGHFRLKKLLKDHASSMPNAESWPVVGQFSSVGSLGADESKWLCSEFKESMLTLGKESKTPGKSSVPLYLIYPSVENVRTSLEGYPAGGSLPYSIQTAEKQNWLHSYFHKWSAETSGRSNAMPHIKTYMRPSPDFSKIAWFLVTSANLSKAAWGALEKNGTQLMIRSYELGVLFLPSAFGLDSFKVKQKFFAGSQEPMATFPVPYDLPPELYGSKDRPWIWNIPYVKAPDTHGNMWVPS
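Recombinant E. coli-expressed Tdp1 (1 nM) preincubated with compound 15 min at RT, then 5'-biotin/3'-phosphotyrosine-FITC DNA substrate (15 nM) added for 5 min. AlphaScreen beads (10 ug/ml) added, 10 min RT; tyrosine-FITC cleavage read as signal loss.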
HP1b chromo inh – HTS for Inhibitors of HP1-beta Chromodomain Interactions with Methylated Histone Tails | Chromobox protein homolog 1 (Homo sapiens), P83916 | Potency, µM (top dose mostly 114 µM), without a hit: at the top dose activity change, negative = inhibition, usual class: inhibitors | AlphaScreen HP1-beta / biotin-H3K9me3 peptide binding | AID 540317, 2011 | 390,000 compounds, 0.56% hits; further: nearly all actives have a fitted effect of over 70% in size
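Compound inhibition of the preformed complex between 50 nM HP1-beta and 50 nM biotinylated H3K9me3 peptide was read by AlphaScreen. Buffer was PBS pH 7.4 with 0.01% Tween-20. Incubations ran 30 min at room temperature, with 10 ug/mL donor/acceptor beads.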
Numbers without * were called inactive; ? = inconclusive; nt = no result given; ! = not active in a repeat; [ ] = dose if it differs, or a comment. Hits are enriched below; roughly 12% of the tested compounds scored in any of these assays. The call rests on the fitted dose curve; in most records, active means well fitted curve in the direction sought with a large enough effect; inconclusive means small, poorly fitted or top-dose-only effect, or another doubt; inactive means no such curve, though single readings can be large; an effect the other way counts as inactive or inconclusive. Potency means the concentration at half of the fitted maximal effect.

SMILES | Sfp inh | G9a inh | JMJD2A Tudor | BAZ2B block | TDP1 inh | HP1b chromo inh
CCOC(=O)c1c(Nc2cccc(C(=O)OC)c2)nnc(-c2ccccc2)c1-c1ccccc1 | nt | ? | -33% | ? | nt | -3%
CCC(C)[C@@H](NC(=O)OC(C)(C)C)c1nnc(S(=O)(=O)Cc2cccc(C)c2)o1 (stereo partly specified) | 25µM* | ? | -14% | 2% | 4% | 61%
CCn1c2ccccc2c2cc(CNCCCN3CCOCC3)ccc21 | -2% | ? | -9% | -26% | 6% | 36%
COC(=O)c1ccc(NC(=O)CC2C(=O)N(c3cccc(F)c3)C(=O)N2CC(C)C)cc1 (stereo unspecified) | nt | -11%[59 µM] | -14% | -11% | 4% | 5%
Cc1ccc2c(=O)cc(C(=O)Nc3ccc(S(=O)(=O)Nc4onc(C)c4C)cc3)oc2c1C | nt | -37%[59 µM] | 56µM* | -34% | 2% | 10%
COC(=O)[C@@H](N)Cc1ccc(O)c(O)c1 | 56µM* | 3%[59 µM] | -10% | 5% | -10% | 15%
COc1ccc(S(=O)(=O)NCC2CCC(C(=O)NCC(OC)OC)CC2)cc1 (stereo unspecified) | 2% | -5% | -3% | -4% | -3% | 42%
COc1ccc(C(=O)O)cc1S(=O)(=O)NCc1ccccn1 | -2% | 6% | ? | 71µM* | nt | 13%
Cc1nc(CCNC(=O)CC2C(=O)NCCN2Cc2ccc(F)cc2)sc1C (stereo unspecified) | 32µM* | 56µM* | -16% | -2% | 3% | 25%
CN1CCN(S(=O)(=O)c2cccc(C(=O)Nc3cc(C(F)(F)F)ccc3N3CCCC3)c2)CC1 | nt | 50µM* | -13% | 2% | 1%[0.505 µM] | 28%
COC(=O)c1cc2c(ccn2-c2ccc(F)cc2)n1Cc1ccc(OC(C)=O)cc1 | 16% | 50µM* | ? | ? | -3% | 0%
Cc1ccc(NC(=O)Cn2sc3nc(C)cc(C)c3c2=O)c(Cl)c1 | 2.8µM* | 0.35µM* | 1.6µM* | 45µM* | nt | ?
CCN(Cc1ccccc1)c1nc2c(S(=O)(=O)c3ccccc3)nnn2c2ccc(Cl)cc12 | nt | 11%[59 µM] | -3% | 9% | 1% | 16%
O=C(OCc1c(-c2ccccc2)ncc2ccccc12)c1ccc(Cl)cc1Cl | nt | 3%[0.501 µM] | 1% | -4% | -1% | 44%
CCCCCCNC(=O)N[C@@H](C(=O)NCCC[C@H]1CN2C(=NC[C@@H]2Cc2ccccc2)N1CCc1cccc(OC)c1)C(C)C | 3.5µM* | ? | 5µM* | 25µM* | 5% | ?
CCOc1cc(N2CCOCC2)c(OCC)cc1NC(=O)CN1C(=O)NC(Cc2ccccc2)C1=O (stereo unspecified) | -13% | ? | 4% | 2% | 1% | 27%
COC(=O)C1=C(C)NC(C)=C([N+](=O)[O-])[C@H]1c1ccccc1C(F)(F)F | 15% | nt | nt | nt | 11% | nt
COc1cccc(-n2c(=O)c3c4c(sc3n(Cc3ccc(C)cc3)c2=O)CCCC4)c1 | nt | -28%[59 µM] | -5% | -1% | 2% | 14%
C=CCn1c(=S)[nH]c2sccc2c1=O | -38% | 13µM* | ? | 3% | 6% | 15%
FC(F)(F)c1ccccc1CNCc1ccc2c(c1)OCO2 | -19% | -63% | 20µM* | ? | nt | ?
Fc1ccc(-c2ccc(CNCCSc3nnnn3-c3ccccc3)o2)cc1 | nt | 13µM* | ? | 35µM* | 5% | -15%
COc1ccc(/C=C(/NC(=O)c2ccc(C)cc2)C(=O)N2CCCC2)cc1OC | 1% | 13% | 6% | 5% | 8% | 26%
S=c1[nH]ccn1Cc1ccccc1 | -26% | 6.3µM* | 14µM* | -15% | 3% | -31%
COc1ccc(/C=C/C(=O)c2c(OC)cc(O)cc2OC)cc1 | -25% | nt | nt | nt | 17% | nt
COCCN(C(=O)c1ccc(C#N)cc1)c1c(N)n(Cc2ccccc2)c(=O)[nH]c1=O | nt | -5%[12.7 µM] | 1% | 5% | 1% | 53%
SMILES | Sfp inh | G9a inh | JMJD2A Tudor | BAZ2B block | TDP1 inh | HP1b chromo inh
COc1cc2c(cc1OC)[C@@H]1O[C@](c3ccsc3)(C2)Oc2cc(C)n(-c3ccccc3)c(=O)c21 | 10% | -14%[2.33 µM] | nt | -1%[22.9 µM] | nt | nt
CCCN1CCC(NC(=O)C2CCN(C(C)=O)CC2)CC1 | 5% | -7% | 1% | -1% | nt | 19%
CC1C=CCC2C(=O)N(c3cccc(C(=O)NCc4ccccc4)c3)C(=O)C12 (stereo unspecified) | -27% | 28µM* | -28% | -24% | nt | 20%
Cc1occc1C(=O)Nc1cccc2ccccc12 | -9% | 11µM* | -15% | -31% | 5% | 5%
C=CCNc1nc(-c2ccc(O)c(C(N)=O)c2)cs1 | -13% | ? | 14µM* | ? | 8% | -14%
COC(=O)c1cn[nH]c1NC(=S)Nc1ccc(C)cc1Cl | -13% | ? | -11% | 6% | -1% | 10%
CC(CN1c2ccccc2Sc2ccccc21)N(C)C (stereo unspecified) | 50µM*! | 15µM*! | ? | 45µM* | 6% | -14%
COc1cccc(CN(C)Cc2c(O)ccc3ccccc23)c1 | -3% | 8.9µM* | -6% | 3% | 6%[0.0935 µM] | 5%
O=C(NC1CCCCC1)c1ccc(S(=O)(=O)c2ccccc2Cl)c([N+](=O)[O-])c1 | -7% | ? | nt | -32% | -2% | nt
COc1ccc(-c2nn3c(-c4ccc(F)cc4)nnc3s2)cc1 | -9% | 45µM* | -8%[57.1 µM] | -14% | -1% | -5%
CC(C)OC(=O)CC(=O)CSc1nc2c(cc1C#N)CCCC2 | -18% | ? | 1% | 31% | -7% | 81%
Cc1cccc2cc(CN(Cc3ccco3)C(=O)c3ccncc3)c(=O)[nH]c12 | 50µM* | -8%[12.7 µM] | -8% | 2% | 11% | 34%
CCCC1(C(=O)O)NC(c2ccccc2O)C2C(=O)N(Cc3ccccc3)C(=O)C21 (stereo unspecified) | ? | ? | -14% | ? | 3% | 60%
O=C(CCC(=O)N1CCN(c2ccc(O)cc2)CC1)c1cccs1 | 25µM* | 13µM* | -11% | -29% | 4% | -18%
CCCN1CCc2nc(N3CCN(c4ncccn4)CC3)ncc2C1 | nt | 32µM* | 89µM* | 50µM* | -1% | 26%
COc1ccc2c(CNCCc3cccs3)c(C(=O)O)n(Cc3ccc(F)cc3Cl)c2c1 | nt | -41%[59 µM] | -35% | -22% | 10% | 11%

Screening results (PubChem)
